Bioassay records deposited in PubChem BioAssay by Johns Hopkins Ion Channel Center.
KCNQ2 pot – potentiators of rat KCNQ2 potassium channel; O88943; CHO-K1 KCNQ2, FluxOR thallium flux fluorescence; stronger effect = higher value; B-score at 10 µM; 310,000 compounds, 0.54% hits;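 active = fluorescence ratio B-score at least 3 SD of library B-scores, with initial fluorescence B-score within 3 of them, cut at about 5.3 in these data; same plate scores as AID 2156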;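 also: B-score of peak minus minimum over baseline fluorescence ratio after K+ and Tl+ stimulus; positive B-score means potentiation of KCNQ2 with more thallium influx and brighter signal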
KCNQ2 block – inhibitors of rat KCNQ2 potassium channel; CHO-K1 KCNQ2, FluxOR thallium flux, 20 min; stronger effect = lower value; AID 2156; O88943; 310,000 compounds, 1.1% hits; B-score at 10 µM;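 active = fluorescence ratio B-score at most minus 3 library SDs, with starting brightness B-score within 2 library SDs, cut at about -5.5 in these data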
Kir21 conf inh – confirmation of mouse Kir2.1 potassium channel inhibitors. shares compounds with KCNQ2 pot. Kir2.1-expressing cells, FluxOR thallium flux fluorescence; stronger effect = lower value. Tl flux remaining, % of negative control (stronger effect = lower value), % at 10 µM. 2,300 compounds, 41% hits. AID 2032;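 active = Primary-screen hit whose thallium flux fell at least 3 control SD below untreated wells in both duplicates, with normal baseline fluorescence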;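 also: 0% = blank wells without stimulus and 100% = stimulated no-compound controls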
Target sequence (P35561 whole entry, looked up): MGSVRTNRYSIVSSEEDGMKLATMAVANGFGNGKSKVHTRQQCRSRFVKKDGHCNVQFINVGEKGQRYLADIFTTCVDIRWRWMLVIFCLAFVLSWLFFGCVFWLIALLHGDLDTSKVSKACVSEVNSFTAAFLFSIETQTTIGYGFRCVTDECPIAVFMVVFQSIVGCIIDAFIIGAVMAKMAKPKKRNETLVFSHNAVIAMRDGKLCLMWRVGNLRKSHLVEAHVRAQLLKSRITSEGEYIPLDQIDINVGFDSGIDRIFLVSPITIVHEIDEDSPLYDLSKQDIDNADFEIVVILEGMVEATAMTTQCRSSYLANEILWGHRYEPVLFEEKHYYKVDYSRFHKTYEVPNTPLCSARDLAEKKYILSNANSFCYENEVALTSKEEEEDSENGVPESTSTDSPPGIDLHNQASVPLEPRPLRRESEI
HEK293 ctr – alters thallium flux in parental HEK293 cells, Kir2.1 counter-screen | 2,300 compounds, 19% hits | shares compounds with KCNQ2 pot | FluxOR thallium flux fluorescence; 0% = unstimulated blank wells | FluxOR signal as % of negative control (100 = no effect), % at 10 µM;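 active = dye signal at least 3 control SD above or below untreated wells in both duplicates, raw fluorescence within 3, either direction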;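 also: percent is based on the flux ratio of peak minus minimum fluorescence over baseline F0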
CHO-K1 ctr – counter-screen for KCNQ2 potentiators: effect in parental CHO-K1 cells; shares compounds with KCNQ2 pot; FluxOR thallium flux fluorescence; zero = vehicle mean+3SD, 100% = vehicle-minus-blank window; activity increase over 3SD of controls, % at 10 µM; 1,200 compounds, 43% hits;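 active = signal rise of at least 3 SD above the untreated control mean, in both duplicate wells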;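 also: counter screen of KCNQ2 potentiator hits so any rise reflects channel-independent effects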
KCNQ1 sel pot – selectivity of KCNQ2 potentiators: effect on human KCNQ1; shares compounds with KCNQ2 pot; CHO KCNQ1 stable, FluxOR thallium flux fluorescence; beyond 3SD, as % of vehicle-control signal; activation over 3SD threshold, % at 10 µM; 1,200 compounds, 28% hits; AID 2283;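 active = fluorescence ratio rise of at least 3 SD of vehicle wells above their mean, in both replicate wells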;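 also: 0% = vehicle mean plus 3 SD and 100% = vehicle minus unstimulated blank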
KCNQ2 pot conf – confirmation of rat KCNQ2 potassium channel potentiators. shares compounds with KCNQ2 pot. CHO-KCNQ2 cells, FluxOR thallium flux fluorescence. potentiation, less the hit threshold, % at 10 µM. 1,200 compounds, 68% hits. AID 2287;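 active = fluorescence ratio rising 3 SD or more over the vehicle control mean in both replicates, plus primary screen hit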;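 also: peak minus minimum thallium fluorescence divided by baseline after K/Tl stimulus; 0% = vehicle mean plus 3 SD and 100% = vehicle minus unstimulated blank difference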
Kir2-1 sel – mouse Kir2.1 off-target activity of KCNQ2 potentiators. shares compounds with KCNQ2 pot. HEK293 Kir2.1, FluxOR thallium flux fluorescence. activity over 3SD threshold, % at 10 µM. 1,200 compounds, 2% hits. AID 2345;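 active = fluorescence ratio rise of at least 3 SD above the vehicle-control mean, seen in both replicates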;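 also: 0% = vehicle mean plus 3 SD and 100% = vehicle minus no-stimulus blank window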
KCNQ2 W236L MoA – potentiates the retigabine-insensitive rat KCNQ2 W236L mutant channel | shares compounds with KCNQ2 pot | CHO KCNQ2-W236L, automated patch clamp current | current increase over 3SD of negative controls (%), stronger effect = higher value, % at 25 µM | 940 compounds, 10% hits | AID 2558;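 active = current increase at least 3 SD of the untreated controls above them in both duplicate recordings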
Numbers without * were called inactive; i = inactive; x = not tested or not shown; ! = not active in a repeat. An excerpt weighted towards active compounds, which were near 1.6% of everything screened.

SMILES	KCNQ2 pot	KCNQ2 block	Kir21 conf inh	HEK293 ctr	others
COC(=O)c1ccc(Oc2c(F)c(F)nc(N3CCOCC3)c2F)cc1	x	i	x	x
CCOC(=O)c1nnn(-c2nonc2N)c1CSc1ccc(C)cc1	1.1	i	71%*	i
Cc1csc(N2CCCC2c2nc3cc(Cl)c(N4CCCCC4)cc3n2CCOCCO)n1 (configuration not stated)	1.4	i	x	x
CCOC(=O)CCC(NC(=O)CCCCCCCC(=O)NC(CCC(=O)OCC)C(=O)OCC)C(=O)OCC (configuration not stated)	0.29	i	x	x
O=C(N/N=C/c1ccncc1)c1cccs1	x	i	x	x
CC(C)c1nc(SCC(=O)N2CCCc3ccccc32)c2c(=O)n(C)c(=O)n(C)c2n1	0.99	i	x	x
Cn1c(NCc2ccc(Cl)cc2)nc2ccccc21	x	i	25%*	i
Cc1ccc(NC(=O)C2CCCN2c2nn3c(=O)cc(C)nc3s2)cc1 (configuration not stated)	x	i	x	x
O=C(OC(C(=O)Nc1cc(Cl)cc(Cl)c1)c1ccccc1)C1=COCCO1 (configuration not stated)	x	i	x	x
C(=C\c1ccccc1)/CSc1nnc(-c2ccccn2)n1Cc1ccco1	-5.8	-5.8*	60%*	i
O=C(CSc1nnc(COc2ccc(Cl)cc2)o1)N1CCCC1	0.93	i	x	x
CC(=O)Nc1cccc(OCC(=O)NC(C)c2ccc3ccccc3c2)c1 (configuration not stated)	2.5	i	56%*	i
N#Cc1ccc(CSc2nnc(-c3ccncc3)n2CCc2ccccc2)cc1	x	i	x	x
CCn1c(=O)c(CCC(=O)N2CCN(c3ccccn3)CC2)c(C)c2c(C)nn(-c3cccc(C)c3)c21	x	i	x	x
O=C(COc1c(F)c(F)c(C(F)(F)F)c(F)c1F)Nc1ccc(N2CCOCC2)c(Cl)c1	0.01	i	x	x
CCCCNc1c(-c2ccc(SC3CCCCC3)cc2)nc2ccccn12	x	i	x	x
C/C(=N\NC(=O)c1ccccc1NC(=O)c1ccc(Cl)cc1)c1ccncc1	x	i	x	x
Cc1nc2sc3c(c2c(=O)n1NC(=O)CCBr)CCCC3	6.6*	i	i	i	CHO-K1 ctr=-7;KCNQ1 sel pot=-4;KCNQ2 pot conf=11*;Kir2-1 sel=-36;KCNQ2 W236L MoA=i
O[C@@H](c1cc(C(F)(F)F)nc2c(C(F)(F)F)cccc12)[C@H]1CCCCN1	0.92	i	x	x
COc1ccccc1-n1nnnc1SCC(=O)N(CC(C)C)C1CCS(=O)(=O)C1 (configuration not stated)	x	i	x	x
CC(C)Oc1ccc(CNC(=O)CC(c2ccccc2)c2cc(Cl)ccc2O)cc1 (configuration not stated)	15*	i	i	128%*	CHO-K1 ctr=11*;KCNQ1 sel pot=18*;KCNQ2 pot conf=59*;Kir2-1 sel=-21;KCNQ2 W236L MoA=i
O=C(COC(=O)CCSc1ccc(Cl)cc1)NCCc1ccccc1	x	i	x	x
Oc1c(CN2CCCC(C(F)(F)F)C2)cc(Cl)c2ccccc12 (configuration not stated)	x	i	x	x
N/C(=N/OC(=O)c1ccccc1Cl)c1ncc([N+](=O)[O-])s1	0.8	i	x	x
O=C(Oc1cccnc1)c1ccco1	x	i	x	x
SMILES	KCNQ2 pot	KCNQ2 block	Kir21 conf inh	HEK293 ctr	others
CCCS(=O)(=O)N1CCCC(c2nc(-c3cccc(OC)c3)no2)C1 (configuration not stated)	x	i	x	x
O=C(Nc1ccccc1)C1=C(c2ccccc2)S(=O)(=O)CCS1(=O)=O	8.1*	i	i	i	CHO-K1 ctr=-16;KCNQ1 sel pot=-22;KCNQ2 pot conf=3.7*;Kir2-1 sel=-39;KCNQ2 W236L MoA=3.5%*
CCN(CC)S(=O)(=O)c1cccc(C(=O)NC(C(=O)NC2=NCCS2)C(C)C)c1 (configuration not stated)	0.24	i	x	x
CC1CCCCC12NC(=O)N(CC(=O)NC1CCCc3ccccc31)C2=O (configuration not stated)	x	i	x	x
Cc1ccccc1NC(=O)CSCc1cc(=O)n2ccsc2n1	x	i	x	x
C=CCn1c(SCc2ccc(C#N)cc2)nnc1-c1cccc(Cl)c1	x	i	52%*	72%*
N#CC(c1ccc(O)cc1)c1ncc(C(F)(F)F)cc1Cl (configuration not stated)	2.2	i	48%*	i
CCC1(C)C(Nc2c(C)cccc2C)=NC(=S)N1c1ccc(NC(C)=O)cc1 (configuration not stated)	x	i	x	x
N#Cc1c(OCC(=O)c2ccccc2)nc2c(c1-c1ccco1)CCc1ccccc1-2	20*	i	i	145%*	CHO-K1 ctr=2.2*;KCNQ1 sel pot=-3;KCNQ2 pot conf=42*;Kir2-1 sel=-37;KCNQ2 W236L MoA=i
Cc1cc(C(C)(C)C)cc(C)c1Cn1c2[n+](c3ccc(C(F)(F)F)cc31)CCCCC2	x	i	46%*	i
CNCc1ccccc1Sc1ccc(O)c(O)c1	x	i	39%*	i
CC(C)OC(=O)CC1C(=O)NCCN1C(=S)NC(=O)c1cccs1 (configuration not stated)	0.04	i	x	x
O=C(Nc1ccc(N2CCOCC2)cc1)C1CCCN(S(=O)(=O)c2cccc(C(F)(F)F)c2)C1 (configuration not stated)	x	i	x	x
Cc1cc(C)c2[nH]c(=O)c(C(c3nnnn3CC3CCCO3)N3CCC(C)CC3)cc2c1 (configuration not stated)	x	i	x	x
Nc1nc(SCC(=O)Nc2ccccc2Sc2ccc(Cl)cc2)n[nH]1	6.2*	i	i	i	CHO-K1 ctr=23*;KCNQ1 sel pot=-18;KCNQ2 pot conf=9.1*;Kir2-1 sel=-53;KCNQ2 W236L MoA=i
O=S(=O)(c1ccccc1F)N1CCCc2ccccc21	0.02	i	60%*	i
CCCCNC(=O)Cn1c2c(c(-c3ccccc3Cl)cc1=O)CCC2	0.07	i	x	x
CCc1nc2ccccc2c(=O)n1/N=C/c1ccc(OC)cc1	0.3	i	x	x
Cn1cc(-c2cc(C(=O)O)on2)cn1	0.03	i	x	x
CCCCCCNC(=O)Nc1ccccc1	5.9*	i	i	i	CHO-K1 ctr=-8;KCNQ1 sel pot=-11;KCNQ2 pot conf=3.7*;Kir2-1 sel=-24;KCNQ2 W236L MoA=i
O=C(Nc1scc(-c2ccc(Br)cc2)c1C(=O)O)c1ccccc1F	5.3*	i	i	186%*	CHO-K1 ctr=-10;KCNQ1 sel pot=-13;KCNQ2 pot conf=34*;Kir2-1 sel=-28;KCNQ2 W236L MoA=i
Fc1ccc([C@@H]2CCNC[C@H]2COc2ccc3c(c2)OCO3)cc1	-6	-6*!	34%*	i
CCCc1ccc(OC(=O)c2ccc(O)cc2Cl)cc1	x	i	x	x
CC1CCN(c2ccccc2NC(=S)NC(=O)c2ccco2)CC1	5.9*	i	i	i	CHO-K1 ctr=-5;KCNQ1 sel pot=-8;KCNQ2 pot conf=-7;Kir2-1 sel=-30
COc1ccc(C)cc1S(=O)(=O)n1c([N+](=O)[O-])cnc1C	x	i	x	x
SMILES	KCNQ2 pot	KCNQ2 block	Kir21 conf inh	HEK293 ctr	others
O=C(COc1ccc2ccccc2c1Br)N1CCCCC1	13*	i	i	i	CHO-K1 ctr=-2;KCNQ1 sel pot=-25;KCNQ2 pot conf=30*;Kir2-1 sel=-35;KCNQ2 W236L MoA=i
CC(Cl)C(=O)Nc1ncc(C(F)(F)F)cc1Cl (configuration not stated)	0.2	i	x	x
CC(SCc1ccccc1)C(=O)Nc1ccccc1 (configuration not stated)	0.6	i	x	x
Cc1cccc(S(=O)(=O)N2CCCc3ccccc32)c1	x	i	i	i
O=C(NCC1CCCO1)c1cc(Br)c(Br)s1 (configuration not stated)	0.95	i	x	x
CN(CCC#N)C(=O)CC1(Cc2ccccc2)CCOC(C)(C)C1 (configuration not stated)	0.97	i	x	x
